This is a sample that favours compounds with a hit; in the whole collection about 1.5% have one here.
Dyrk1A ADPGlo – blocks rat Dyrk1A kinase activity | Q63470 | ADP-Glo luminescence, NFATc1 peptide | inhibition, % at 12.5 µM | 0.43% of 310,000 active | AID 504441; in the data active = inhibition above about 50%;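 also: plate controls were vehicle with enzyme for no effect and no enzyme for full effect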
PP1 counter – blocks human PP1-alpha phosphatase, a PP5 counter-screen | purified PP1alpha, OMFP fluorescence | inhibition, % at 6.7 µM | 0.9% of 320,000 active | AID 2235;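 active = inhibition above the mean inhibition of all tested compounds plus 3 SD, computed separately for each screening campaign, cut at about 15% in these data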
Target sequence (P62136 whole entry, looked up): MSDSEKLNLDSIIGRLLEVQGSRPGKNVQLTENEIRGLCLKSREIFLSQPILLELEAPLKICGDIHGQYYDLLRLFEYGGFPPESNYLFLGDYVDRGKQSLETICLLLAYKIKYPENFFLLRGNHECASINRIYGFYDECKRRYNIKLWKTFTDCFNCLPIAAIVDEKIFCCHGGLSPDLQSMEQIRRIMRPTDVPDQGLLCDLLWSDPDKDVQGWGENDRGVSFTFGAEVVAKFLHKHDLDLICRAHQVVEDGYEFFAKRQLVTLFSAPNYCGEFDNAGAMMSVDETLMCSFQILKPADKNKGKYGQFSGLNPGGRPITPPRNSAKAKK
PP5 primary – PP5 (human) phosphatase inhibition | inhibition, % at 6.7 µM | 0.18% of 320,000 active | purified PP5c, OMFP substrate fluorescence | P53041;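 active = inhibition above the campaign's mean inhibition across all tested compounds plus 3 SD, cut at about 9.5% in these data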;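 also: 0% = DMSO only and 100% = 100 µM cantharidin control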
HIF act – HIF pathway transcriptional activation | U2OS HRE-luciferase reporter, luminescence; normalized: DMSO 0%, desferrioxamine 100% | activation, % at 7.5 µM (by protocol) | 0.32% of 300,000 active | AID 1910;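 active = mean activation of at least 10% of the iron chelator positive control signal, with at least half of replicates also reaching 10%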
STK33 kinase inh – human STK33 kinase inhibition; purified STK33, MBP phosphorylation, ADP-Glo luminescence; inhibition, % at 10 µM; 0.073% of 320,000 active; AID 2661;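 active = inhibition at or above 25%, using the most active replicate where run in duplicate; inactive = inhibition below 25%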
PP1 inh confirm – human PP1 phosphatase inhibition, confirmation | shares compounds with PP1 counter | purified PP1alpha, OMFP substrate fluorescence | inhibition, % at 6.7 µM | 52% of 1,900 active;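 active = mean PP1 inhibition above a set limit taken from the earlier primary screen, cut at about 15% in these data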
PP5 inh counter – inhibits human PP5 phosphatase in PP1 counter-screen | shares compounds with PP1 counter | purified PP5c, OMFP fluorescence | inhibition, % at 6.7 µM | 4% of 1,900 active | AID 2360;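 active = mean PP5 inhibition over triplicate wells above about 9.5% taken from the earlier PP1 screen, limit read from the data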
* = called active by the depositor.

For O=c1/c(=C\c2cc([N+](=O)[O-])cc([N+](=O)[O-])c2O)sc2nc3ccccc3n12 the results were Dyrk1A ADPGlo 2, PP1 counter 18*, PP5 primary 0, STK33 kinase inh 5, PP1 inh confirm 26* and PP5 inh counter 3.
Screening COc1ccc2[nH]c3c(=O)n(CCCCC(=O)N4CCCC4)c(=S)[nH]c3c2c1 returned Dyrk1A ADPGlo -7, PP1 counter 36*, PP5 primary 2, HIF act -1, STK33 kinase inh -1, PP1 inh confirm 33* and PP5 inh counter 1.
`O=C(Nc1ccccc1C(=O)O)c1cccc(S(=O)(=O)Nc2ccc(Br)cc2)c1` gave Dyrk1A ADPGlo -5, PP1 counter 18*, PP5 primary 2, HIF act 2, STK33 kinase inh 0, PP1 inh confirm 10 and PP5 inh counter 0.
Screening c1ccc(CCNc2nc(-c3ccccn3)cs2)cc1 returned Dyrk1A ADPGlo -5, PP1 counter 35*, PP5 primary 4, HIF act 1, STK33 kinase inh -1, PP1 inh confirm 44* and PP5 inh counter 5.
For O=C(Cn1nnc2ccccc2c1=O)NCCc1ccc(F)cc1 the results were PP1 counter -4, PP5 primary 5, HIF act 0 and STK33 kinase inh -1.
O=C(Cn1cnc2sc(-c3ccccc3)cc2c1=O)NCc1ccco1 was read as Dyrk1A ADPGlo 13, PP1 counter 22*, PP5 primary 0, STK33 kinase inh 0, PP1 inh confirm 19* and PP5 inh counter 2.
O=C(O)c1cccc(N/N=C/c2ccc(OC(F)(F)F)cc2)c1 was read as Dyrk1A ADPGlo -3, PP1 counter 4, PP5 primary 0, HIF act -1 and STK33 kinase inh 2.
For CCC1(CC)C(=O)NC(=O)NC1=S the results were Dyrk1A ADPGlo 6.
`Cc1c(NC(=O)C(C)Oc2cccc(F)c2)c(=O)n(-c2ccccc2)n1C` (stereo not drawn) gave Dyrk1A ADPGlo 2 and STK33 kinase inh 2.
CC1=CC(=O)c2c(O)ccc(O)c2C1=O was read as PP1 counter 28*, PP5 primary 3, STK33 kinase inh 0, PP1 inh confirm 2 and PP5 inh counter 28*.
For COc1ccc(NC(=O)NNC(=O)COc2ccc([N+](=O)[O-])c(C)c2)cc1OC the results were Dyrk1A ADPGlo 1, PP1 counter 6, PP5 primary 0, HIF act 0 and STK33 kinase inh -1.
Cc1cc(NC(=O)COC(=O)C2CCC(=O)N2)c([N+](=O)[O-])cc1C (stereo not drawn) was read as PP1 counter 0, PP5 primary 0, HIF act 0 and STK33 kinase inh -1.
For COc1ccc(-c2cc(C(=O)NCCN3CCOCC3)no2)cc1OC the results were Dyrk1A ADPGlo 1, PP1 counter 32*, PP5 primary 2, HIF act 0, STK33 kinase inh -1, PP1 inh confirm -4 and PP5 inh counter -1.
For O=C(c1ccc(Cn2c(=S)[nH]c3ccc(N4CCOCC4)cc3c2=O)cc1)N1CCN(c2ccc(F)cc2)CC1 the results were Dyrk1A ADPGlo -1, PP1 counter 18*, PP5 primary 5, HIF act 4, STK33 kinase inh -1, PP1 inh confirm 19* and PP5 inh counter -1.
Screening CC1(c2nnc(Cc3ccccc3)o2)CC(c2ccc([N+](=O)[O-])cc2)=NO1 (stereo not drawn) returned Dyrk1A ADPGlo 9, PP1 counter 8, PP5 primary -6, HIF act -1 and STK33 kinase inh -1.
`O=C(COc1ccc([N+](=O)[O-])cc1)NC(C(=O)O)C(O)c1cccc([N+](=O)[O-])c1` (stereo not drawn) gave Dyrk1A ADPGlo -4, PP1 counter 0, PP5 primary 0, HIF act 0 and STK33 kinase inh -1.
`CCn1cc(C(=O)O)c(=O)c2cc(F)c(N3CCN(C(=O)Nc4ccccc4)CC3)cc21` gave Dyrk1A ADPGlo 4, PP1 counter 18*, PP5 primary 1, HIF act 0, STK33 kinase inh 1, PP1 inh confirm 12 and PP5 inh counter -2.
`CC1(C)Cc2c(sc3c2c(=N)n(Cc2ccco2)c(=O)n3CC(=O)Nc2cccc(Cl)c2)CO1` gave Dyrk1A ADPGlo -4, PP1 counter 20*, PP5 primary 6, HIF act -1, STK33 kinase inh -2, PP1 inh confirm 6 and PP5 inh counter 3.
For CC(Oc1ccccc1)C(=O)N=Nc1c(O)[nH]c2ccc(Br)cc12 (stereo not drawn) the results were Dyrk1A ADPGlo 1, PP1 counter 18*, PP5 primary -1, HIF act -1, STK33 kinase inh 0, PP1 inh confirm 14 and PP5 inh counter 0.
NC(=O)c1ccc(SCC(=O)OCC(=O)NC2CCCCCCC2)c([N+](=O)[O-])c1 was read as Dyrk1A ADPGlo -3, PP1 counter 0, PP5 primary 2 and STK33 kinase inh 1.
For CCOC(=O)c1cn(Cc2ccccc2)c(C(=O)OC(C)(C)C)c1O the results were Dyrk1A ADPGlo 1, PP1 counter 22*, PP5 primary 3, HIF act 0, STK33 kinase inh -1, PP1 inh confirm 36* and PP5 inh counter -4.
For COc1ccc(O)c(/C=N/Nc2nc(C)cc(-c3ccccc3)n2)c1 the results were Dyrk1A ADPGlo 1, PP1 counter 1, PP5 primary 2, HIF act 2 and STK33 kinase inh -1.
For CSc1ccc(CCNC(=O)Cn2ncc3c([nH]c4ccccc43)c2=O)cc1 the results were Dyrk1A ADPGlo -2, PP1 counter -4, PP5 primary -8, HIF act -1 and STK33 kinase inh -2.
For CCOc1cc(C2C(C(=O)c3ccco3)=C(O)C(=O)N2CCc2ccccc2)ccc1O (stereo not drawn) the results were Dyrk1A ADPGlo 5, PP1 counter 20*, PP5 primary 1, HIF act -2, STK33 kinase inh 1, PP1 inh confirm 22* and PP5 inh counter -1.
CCN(CC)CCN1C(=O)/C(=C\c2ccc(Cl)c([N+](=O)[O-])c2)SC1=Nc1ccc(OC)cc1 was read as Dyrk1A ADPGlo 2, PP1 counter 19*, PP5 primary 3, HIF act -3, STK33 kinase inh 2, PP1 inh confirm -6 and PP5 inh counter 2.
For C=CCOC(=O)C1=C(C)OC(N)=C(C#N)C1c1ccc2c(c1)OCO2 (stereo not drawn) the results were Dyrk1A ADPGlo 11, PP1 counter -1, PP5 primary 3, HIF act 1 and STK33 kinase inh -1.

Screening data (PubChem)
